Screening results from PubChem.
Sampled rows, rich in hits. Any-hit rate of the full collection: about 0.52%.
GAA glycogen: alters human alpha-glucosidase cleavage of glycogen. AID 2100. Potency, µM (doses to about 76.4 µM), for inactives: at the top dose activity change, negative = inhibition, usual class: inhibitors. recombinant GAA, glycogen substrate, Amplex Red glucose oxidase fluorescence. 0.38% of 300,000 active. P10253;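 note: 0% = full enzyme reaction and -100% = no-enzyme basal signal; the screen sought inhibitors and activators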
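Recombinant human alpha-glucosidase (4 nM final) hydrolysed bovine liver glycogen (30 ug) for 40 min at 37 C in pH 5.0 citrate/phosphate with 0.01% Tween-20. Released glucose detected by glucose oxidase/Amplex Red, Ex 573/Em 610 nm. Compounds up to 77 uM; AC50 from Hill fits.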
Lamin A splicing: modulators of lamin A splicing; HeLa LMNA splicing GFP/RFP minigene ratio, 48 h; Potency, µM (doses to about 46.1 µM), for the others: at the top dose ratio change, negative = inhibition, hits mostly inhibitors; 0.01% of 200,000 active; AID 1487; active = well fitted inhibition curve with a large enough effect in the signal ratio, with a control signal flat, not every such curve was filed as active; inconclusive = small, poorly fitted or top-dose-only effect, or effect the other way, or a change in a side signal; the % refers to the signal ratio
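S3 HeLa cells stably expressing lamin A-EGFP splicing minigene plus DsRed2, 600 cells/well, 48 h compound exposure at 37C. Laser-scanning cytometry; analysed as GFP (500-530 nm)/RFP (575-640 nm) total intensity ratio; 0.5% DMSO vehicle.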
KinaseGlo FLuc: Kinase-Glo luciferase inhibition (counter-screen). Potency, µM (series often up to 38.3 µM), for inactives: at the highest dose activity change, negative = inhibition, hits mostly inhibitors. AID 1379. 0.28% of 200,000 active. Kinase-Glo luciferase, ATP luminescence, 8 min. Q27757; note: nearly all actives have a fitted effect of over 60% in size
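Kinase-Glo luciferase light output from ATP and luciferin was measured with 10 uM ATP, within the enzyme's linear range. Buffer: 50 mM imidazole pH 7.2, 50 mM KCl, 7 mM MgCl2, 0.01% Tween 20, 0.05% BSA; luminescence read after 8 min at ambient temperature.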
N370S GC: N370S glucocerebrosidase modulation, Gaucher chaperone candidate | N370S GC spleen homogenate, 4MU-glucoside fluorescence | Potency, µM (highest dose often 59.4 µM), without a hit: at the highest dose activity change, negative = inhibition, hits mostly inhibitors | 0.092% of 330,000 active;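 note: 0% = full enzyme activity and -100% = no enzyme basal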
GAA inhib: inhibitors of human lysosomal alpha-glucosidase | P10253 | purified human GAA, 4-MU-alpha-glucoside fluorescence | Potency, µM (series often up to 76.9 µM), for the others: at the top dose activity change, negative = inhibition, most hits filed as inhibitors | 0.005% of 200,000 active;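 note: plate controls were uninhibited enzyme wells for no effect and no-enzyme background for full effect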
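Human alpha-glucosidase, 4 nM, pre-mixed with test compounds before 400 uM 4-methylumbelliferyl substrate; 20 min room temperature at pH 5.0. Fluorescence read after pH 10 stop; AC50 values from Hill-equation fits.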
GAA spleen mod: lysosomal alpha-glucosidase (human) modulation; P10253; human spleen homogenate, 4-MU-alpha-glucoside fluorescence; Potency, µM (titrated, usually from 79.9 µM), for the others: top-dose activity change, negative = inhibition, most hits filed as inhibitors; 0.006% of 240,000 active; AID 2112;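 note: 0% = enzyme with vehicle and -100% = no enzyme basal signal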
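Enzyme source: human spleen homogenate, 1 ug/well. Buffer 50 mM citric acid/K phosphate pH 5.0, 0.01% Tween-20. 4-MU-alpha-glucoside 1 mM; 37 C x 40 min; NaOH/glycine stop; fluorescence.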
Numbers without * were called inactive; u = inconclusive; x = no result given; [ ] = another dose, or the depositor's remark. Unless noted, calls come from the whole dose curve; as a rule, active = well fitted curve in the direction sought with a large enough effect; inconclusive = small, poorly fitted or top-dose-only effect, or another doubt; inactive = no such curve, though single readings can be large; an effect the other way counts as inactive or inconclusive. Unless noted, % is set by controls: 0 for no effect and ±100 for the full control effect; potency is the fitted concentration of half-maximal effect.

SMILES	GAA glycogen	Lamin A splicing	KinaseGlo FLuc	N370S GC	GAA inhib	GAA spleen mod
Cc1nn(-c2cc(N3CCCC3)ccc2[N+](=O)[O-])c(=O)c2ccccc12	-3%	3%	-7%	7%	0%	0%
N=c1c2c(-c3ccccc3)c(-c3ccccc3)n(Cc3ccco3)c2ncn1CCCn1ccnc1	-2%	u	0%	3.2µM*	-9%	-2%
CCOc1ccc(N=Cc2c(C)[nH]n(-c3nc4ccccc4[nH]3)c2=O)cc1	3%	-2%	8.9µM*	-2%	-25%	-6%
CCCCN1CCC2C=CCC(C(=O)O)C2C1=O (stereo unspecified)	x	x	x	2%	x	1%
Clc1ccc2nc(-c3ccccc3)c(CN3CCOCC3)n2c1	7%	-5%	-2%	18µM*	5%	5%
Cc1cccc(C)c1-n1ncc(C(=O)N2CCN(c3ccccn3)CC2)c1C1CCN(C(=O)OC(C)(C)C)CC1	x	-5%[46 µM]	x	x	x	x
CC(C)=CCc1c(O)ccc2c1OC(c1ccc(O)c(O)c1)CC2=O (stereo unspecified)	u	x	x	-19%	x	1%
O=[N+]([O-])c1cc(-c2nnc(Nc3ccccc3)c3ccccc23)ccc1N1CCOCC1	12%	u	-2%	9%	3%	2%
Cn1cccc1/C=C1\Cc2ccccc2C1=O	6%	x	11µM*	5%	-7%	5%
CC(C)(C)C(=O)OCCNc1nc(-c2ccccc2)nc2ccccc12	-1%	4%	-2%	0.89µM*	-11%	3%
C=CC(C1=CC(=O)C(OC)=CC1=O)c1ccccc1 (stereo unspecified)	x	x	-4%	4%	x	-15%
COc1ccc(COC(=O)N/N=C2/C[C@@H](O)[C@@H](O)[C@@H]3[C@@H]4C(=O)N(c5cccc(Oc6ccccc6)c5)C(=O)[C@H]4CC[C@@H]23)cc1	x	x	x	-1%[12.8 µM]	x	5%[17.4 µM]
[O-]/[N+](=C\c1ccccc1)[C@@H]1CCCC[C@@H]1/[N+]([O-])=C/c1ccccc1	40µM*	6%	x	-1%	7%	2%
CC(=O)c1ccc(NC(=O)c2cc3c([nH]c2=O)CC(c2ccccc2)CC3=O)cc1 (stereo unspecified)	-4%[76.3 µM]	x	x	x	x	x
CCc1nn2cc(-c3ccccc3)nc2s1	1%	16%	10µM*	-3%	-5%	-7%
CCOC(=O)c1c(C)[nH]c(C=Nc2ccc(OC)cc2)c1O	8.9µM*	-10%	-2%	-2%	-4%	-2%
C#CCOCCOCCOCCNc1nc(N2CCN(C(=O)CCCCCCCCCCNC(=O)[C@H]([C@@H](C)CC)n3cc(CCCCN=C(N)N)nn3)CC2)nc(N2CCN(C(=O)CCCCCCCCCCNC(=O)[C@H](CCCN=C(N)N)n3cc(C[C@@H](C)CC)nn3)CC2)n1	x	x	x	8.9µM*	x	x
O=C(COc1ccccc1)Nc1nccs1	14%	7%	10µM*	11%	-5%	0%
Cc1cc(C)cc(N(CC(=O)Nc2cc(C)ccc2C)S(=O)(=O)c2c(C)[nH]c(=O)[nH]c2=O)c1	x	x	x	8.9µM*	x	x
CCCOc1ccccc1C(=O)N1CCCCC1CCN1CCCCC1 (stereo unspecified)	-8%[76.3 µM]	x	x	x	x	x
COc1ccc(NC(=O)Cn2c(SCc3cccc(Cl)c3)nc3ccncc32)c(OC)c1OC	10%[76.3 µM]	x	x	x	x	x
Cc1ccc2oc(=O)c(/C=C(\O)c3ccccc3)nc2c1	u	u	2%	7%	-1%	1%
CC1(C)CC(=O)C2=C(C1)NC1=C(C(=O)c3ccccc31)C2c1cc([N+](=O)[O-])ccc1O (stereo unspecified)	-24%	x	x	14µM*	x	-4%
Cc1ccc(-c2nnc(Nc3cccc(O)c3)c3ccccc23)cc1S(=O)(=O)N1CCCCC1	1%[76.3 µM]	x	x	x	x	x
Cc1cccc(N/C=C/C(=C(C#N)C#N)N(C)C)c1	1%	-2%	2%	7%	-2%	-15%
SMILES	GAA glycogen	Lamin A splicing	KinaseGlo FLuc	N370S GC	GAA inhib	GAA spleen mod
Cc1ccccc1CNC(=O)Nc1cccs1	u	-1%	-5%	7%	5%	0%
COc1ccc(NCC(=O)Nc2ccc(Br)cc2F)c(OC)c1	40µM*	u	x	3%	2%	3%
Cc1ccc(-c2nc3cnccn3c2Nc2ccc3c(c2)OCO3)cc1	u	-8%	1%	-14%	u	-3%
COc1ccc(-n2nc(C(=O)N3CCN(c4cccc(C)c4C)CC3)c3c4ccccc4n(C)c3c2=O)cc1Cl	18%[76.3 µM]	x	x	x	x	x
O=C(Nc1ccccn1)c1ccc2c(c1)OCCO2	-10%	x	u	-15%	6%	-2%
CC(CCc1ccccc1)NC(=O)CN1CCN(c2ccc(O)cc2)CC1 (stereo unspecified)	4.4µM*	x	0%	-3%	u	0%
O=C(CNC(=S)N(CCCN1CCOCC1)Cc1cccs1)NC1CCCCCCC1	7%	-10%	-2%	4µM*	-4%	6%
O=C(Nc1ccc2c(c1)OCO2)c1cccs1	2%	2%	8.9µM*	8%	-7%	2%
c1ccc(Nc2nc(-c3ccncc3)nc3ccccc23)cc1	14%	-18%	6%	-9%	7%	0%
COC(=O)N1C2(C=CC1(C)C(=O)NCc1ccc(N(C)C)cc1)CCCCC2 (stereo unspecified)	x	x	-4%	-3%	x	-9%
COc1cccc(-c2ccc3ncnc(NC4CC4)c3c2)c1	x	u	x	u	x	-3%
CCOc1ccc(NC(=O)c2ccccc2CO)cc1	-3%	4%	-17%	-1%	-9%	4%
COc1ncc2nc(-c3cccc(C#N)c3)c(=O)n(CCC#N)c2n1	x	x	1%	14%	x	2%
O=C(c1cccc2ccccc12)N1CCCCC1	-8%[76.3 µM]	x	x	-2%	x	x
CN(C)c1ccc(-c2nc3cnccn3c2Nc2ccc3c(c2)OCCO3)cc1	u	x	x	-1%	x	4%
C(=N\C(/N=C/c1ccco1)c1ccco1)/c1ccco1	10%	-2%	-4%	2%	-4%	-5%
CC(=O)NNc1nc2ccccc2s1	8.9µM*	5%	-2%	4%	2%	-7%
CC(C)C[C@@H](CC(=O)N[C@H](CC(=O)N[C@@H]1CCCC[C@H]1C(=O)N[C@H](CC(=O)N[C@@H](CCC(=O)O)CC(=O)O)Cc1c[nH]c2ccccc12)C(C)C)NC(=O)[C@@H]1CNCC[C@H]1N	x	x	1%	4%	x	5%
CCOC(=O)c1ccc(Nc2nc(C)cc(C)n2)cc1	-7%	x	x	0%	x	x
COc1cc(/C=C2/NC(=O)N(Cc3ccccc3F)C2=O)ccc1Oc1ccc([N+](=O)[O-])cn1	-2%	u	-3%	0%	0%	-2%
